# Assay outcomes: PubChem, National Center for Advancing Translational Sciences (NCATS)
# This is a sample that favours compounds with a hit; in the whole collection about 12% have one here.
# BAZ2B inh – inhibitors of human BAZ2B bromodomain. Q9UIF8. 4.4% of 360,000 active. AlphaScreen BAZ2B-H3K14Ac peptide displacement. AID 504333. Potency, µM (series often up to 114 µM), inactives show at the highest dose activity change, negative = inhibition, hits mostly inhibitors; further: on the % scale 0 is the no-effect control and ±100 the full control effect; nearly all actives have a fitted effect of over 60% in size
#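 BAZ2B 50 nM plus b-H3(5-23)K14Ac 50 nM, PBS pH 7.4/0.01% Tween-20, 30 min RT; compound added (max 110 uM), 30 min RT; streptavidin donor/Ni-chelate acceptor beads 10 ug/mL final, 20 min dark; AlphaScreen read.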
# JMJD2A Tudor – inhibitors of human JMJD2A Tudor domain | AID 504339 | 4.4% of 390,000 active | O75164 | AlphaScreen JMJD2A-Tudor / H3K4me3 peptide binding | Potency, µM (highest dose often 114 µM), inactives show at the top dose activity change, negative = inhibition, hits mostly inhibitors; further: on the % scale 0 is the no-effect control and ±100 the full control effect; nearly all actives have a fitted effect of over 50% in size
# G9a block – G9a (human) methyltransferase inhibition; Q96KQ7; G9a H3K9 monomethylation, AlphaScreen, 2 h; Potency, µM (highest dose often 102 µM), for the others: top-dose activity, negative = inhibition, hits mostly inhibitors; 8.8% of 350,000 active; further: on the % scale 0 is the no-effect control and ±100 the full control effect; nearly all actives have a fitted effect of over 75% in size
# Target sequence (Q96KQ7 913-1193 limits assumed): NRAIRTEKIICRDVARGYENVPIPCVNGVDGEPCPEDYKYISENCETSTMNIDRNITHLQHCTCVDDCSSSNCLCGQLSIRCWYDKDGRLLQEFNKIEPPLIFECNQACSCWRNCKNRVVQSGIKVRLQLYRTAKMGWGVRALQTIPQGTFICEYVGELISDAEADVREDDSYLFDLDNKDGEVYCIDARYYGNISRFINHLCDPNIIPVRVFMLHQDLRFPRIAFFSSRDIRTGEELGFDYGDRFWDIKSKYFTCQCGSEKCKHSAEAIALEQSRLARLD
#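 Step 1: enzyme (final 20 nM) with compound, 15 min RT. Step 2: substrate peptide 500 nM and SAM 20 uM, 2 h RT. Step 3: anti-H3K9me1 antibody and AlphaScreen beads, 10 min, then plate read.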
# HP1b chromo inh – HP1-beta chromodomain-methylated histone interaction inhibition; P83916; AlphaScreen HP1-beta / biotin-H3K9me3 peptide binding; Potency, µM (series often up to 114 µM), for inactives: top-dose activity change, negative = inhibition, most hits filed as inhibitors; 0.56% of 390,000 active; further: nearly all actives have a fitted effect of over 70% in size
# Target sequence (P83916 whole entry, looked up): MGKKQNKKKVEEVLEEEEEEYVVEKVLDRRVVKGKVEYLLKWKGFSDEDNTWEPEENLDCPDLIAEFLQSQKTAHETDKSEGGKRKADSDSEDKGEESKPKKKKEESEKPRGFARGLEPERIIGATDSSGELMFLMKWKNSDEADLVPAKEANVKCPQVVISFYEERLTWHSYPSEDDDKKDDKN
#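 Compound inhibition of the preformed complex between 50 nM HP1-beta and 50 nM biotinylated H3K9me3 peptide was read by AlphaScreen. Buffer was PBS pH 7.4 with 0.01% Tween-20. Incubations ran 30 min at room temperature, with 10 ug/mL donor/acceptor beads.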
# L3MBTL1 inh – blocks human L3MBTL1. Q9Y468. AlphaScreen L3MBTL1–H3K9me1 peptide binding. Potency, µM (top dose mostly 57.1 µM), for inactives: top-dose activity, negative = inhibition, usual class: inhibitors. 0.66% of 230,000 active; further: on the % scale 0 is the no-effect control and ±100 the full control effect; nearly all actives have a fitted effect of over 60% in size
#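 Read-out is AlphaScreen signal from streptavidin donor and nickel chelate acceptor beads (10 ug/mL final each) bridging L3MBTL1 (50 nM) and biotinylated K9-monomethylated H3(1-15) peptide (75 nM), after 30 min compound exposure at room temperature.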
# Sfp PPTase inh – Sfp phosphopantetheinyl transferase inhibition; Q9F4F7; Potency, µM, for inactives: largest response in the series, negative = inhibition, actives largely listed as inhibitors; AID 1490; Biochemical Sfp PPTase activity, qHTS; 3.5% of 310,000 active;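 further: the enzyme is Sfp with the accession as filed and its product quenches rhodamine fluorescence; 0% = enzyme reaction without inhibitor and -100% = no enzyme wells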
#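 Step 1, compound plus 15 nM Sfp-PPTase, 15 min, room temperature. Step 2, add rhodamine-CoA (5 uM) and BHQ-2-YbbR (12.5 uM). Step 3, read 525/598 nm fluorescence at 0 and 30 min.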
# * = called active by the depositor; ? = inconclusive; / = not tested or not shown; [ ] = remark or other dose. The call rests on the fitted dose curve; in most records, active means well fitted curve in the direction sought with a large enough effect; inconclusive means small, poorly fitted or top-dose-only effect, or another doubt; inactive means no such curve, though single readings can be large; an effect the other way counts as inactive or inconclusive. Potency means the concentration at half of the fitted maximal effect.
SMILES,BAZ2B inh,JMJD2A Tudor,G9a block,HP1b chromo inh,L3MBTL1 inh,Sfp PPTase inh
CCc1nnc(N/N=C/c2c(F)cccc2Cl)n1N,-5%,7%,45µM*,45%,-5%,-25%
O=[N+]([O-])c1ccccc1CNC1CCCCCC1,?,50µM*,22µM*,?,-4%,-19%
Nc1nc(NCCc2ccc(O)cc2)nc2nc(-c3ccco3)nn12,/,/,-26%[59 µM],/,/,?
Cc1ccc(NC(=O)[C@@H]2CCCN2C(=O)[C@@H]2Cc3ccccc3CN2)c(C)c1,-17%,-10%,50µM*,37%,/,13%
O=C(NCc1cccnc1)c1ccc(-c2ccccc2[N+](=O)[O-])o1,-2%,-1%,-1%[59 µM],20%,0%,3%
COc1ccc(CCNC(=O)CSc2ccccn2)cc1OC,?,-10%,11µM*,9%,/,-30%
CCOC(=O)C1CCN(S(=O)(=O)c2ccc(OC)c(OC)c2)CC1,-1%,-12%,-1%[59 µM],16%,/,-8%
COc1cccc(/C=C2\SC(=S)N(CCCC(=O)N3CCCC3)C2=O)c1,32µM*,45µM*,40µM*,?,/,-24%
O=C(Nc1ccc(Br)cc1)c1cc(Br)c(Br)s1,/,/,-51%[12.7 µM],/,/,3%
COc1ccccc1OCCNc1cc(N2CCCCC2)ccc1[N+](=O)[O-],?,?,?,?,?,-5%
COc1ccccc1-n1c(CCn2nc(C)c(Br)c2C)n[nH]c1=S,-4%,7.1µM*,1.1µM*,4%,4%,?
Cc1ccc(C(=O)O)cc1NC(=S)NC(=O)c1ccc(-c2ccccc2)cc1,-32%,?,14µM*,?,-15%,-7%
O=CN1CCc2c([nH]c3ccccc23)C1c1cccc2cccnc12 (centres undefined),/,/,/,/,/,7%
Cc1nn(-c2ccccc2)c(N)c1N=O,-15%,-14%,11%,27%,-1%,5%
c1ccc(Nc2nc(-c3ccccn3)cs2)cc1,40µM*,?,-38%[59 µM],11%,/,?
C=CCc1ccc(OCCCCCN2CCOCC2)c(OC)c1,50µM*,3.5µM*,13µM*,?,-10%,-21%
O=C(O)COc1ccc(/C=N/NC(=O)c2ccc(-c3csc(Nc4ccc(Cl)cc4)n3)cc2)cc1,4µM*,8.9µM*,-105%[59 µM],20µM*,/,45µM*
O=C(CN1C(=O)/C(=C/c2cccc(Br)c2)SC1=S)NCCCN1CCOCC1,?,?,/,?,/,-21%
CCOC(=O)c1cccc(NC(=O)c2ccc3nc(Cc4ccccc4)oc3c2)c1,-11%,-16%,14%[59 µM],21%[57 µM],/,/
C/C(=N\NC(N)=S)c1ccc2c(c1)OCCO2,-3%,-15%,/,9%,-1%,-23%
CN(C)c1ccc(C(C(=O)NC2CCCCC2)N(Cc2ccco2)C(=O)c2snc(C(N)=O)c2N)cc1 (centres undefined),40µM*,?,?,?,/,9%
CN1/C(=C\C(=O)Nc2ccc(F)cc2)C(C)(C)c2ccccc21,?,-27%,45µM*,2%,-5%,0%
c1ccc2cc(C3=NCCN3)ncc2c1,/,/,/,/,/,-29%
COc1ccc(C(=O)NC2(C(F)(F)F)NC(=O)N(CCCc3ccccc3)C2=O)cc1OC (centres undefined),-4%,79µM*,3%,-1%,-1%,4%
Cc1ccc(S(=O)(=O)c2nc(S(=O)(=O)c3ccccc3)sc2N2CCN(C)CC2)cc1,?,-33%,-17%,2%,/,-1%
COc1ccc(NC2=C(c3ccccc3)C(=O)c3ccccc32)cc1Cl,0%,-27%,13%[59 µM],33%,/,/
O=Cc1ccc(N2Cc3ccccc3C2)cc1,-5%,-13%,/,29%,-6%,5%
CCN(CC)S(=O)(=O)c1cc(C(=O)Nc2ccccc2[N+](=O)[O-])ccc1Cl,?,?,28µM*,?,-21%,1%
CCCCc1ccc(NC(=O)CSc2nc(=O)n(CCN(CC)CC)c3c2CCC3)cc1,-1%,-34%,50µM*,8%,2%,/
O=C1S/C(=C\c2ccc(N3CCOCC3)o2)C(=O)N1c1ccccc1,?,-4%[11.4 µM],5µM*,-9%,/,4µM*
